# Results from the supplement of paper PMC10849652.
# About 8,800 targets were measured; listed, in parts, are those with a hit and a random draw of the rest. About 0.5% of all pairs of compound and target were hits. A number with no mark means an inactive call.
# Columns and labels:
# Experiment in all cases: log2 fold change, soluble protein after heating vs DMSO (PISA); higher = thermal stabilisation; K562 lysate, 10 uM; active = over 0.2 and 3.5 SD of the protein, either way, in both replicates (recomputed)
# [1] = compound: Cc1cn(-c2cc(NC(=O)c3ccc(C)c(Nc4nccc(-c5cccnc5)n4)c3)cc(C(F)(F)F)c2)cn1 [nilotinib]
# Outline: (§1)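 The values are log-two fold changes in thermal stability compared with solvent controls and come from duplicates. They were obtained by TMTpro 16plex LC-MS/MS, with channel sums equalised, on the supernatant after 21,000xg for 90 min. That supernatant came from crude K562 extract at 1 mg/mL protein treated with 10 μM compound for 30 min, heated for 3 min across 48°C-58°C, pooled and brought to 0.5% NP-40 at 4°C.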
# [2] = compound: Cc1nc(Nc2n[nH]c3c2CN(C(=O)N[C@H](CN(C)C)c2ccccc2)C3(C)C)c2sccc2n1
# Outline: as §1
# [3] = compound: Cc1nc(Nc2ncc(C(=O)Nc3c(C)cccc3Cl)s2)cc(N2CCN(CCO)CC2)n1 [dasatinib]
# Outline: as §1
# [4] = compound: Cc1ncc(-c2ccnc(Nc3ccc(S(C)(=O)=O)cc3)n2)n1C(C)C
# Outline: as §1
# [5] = compound: Cn1cc(-c2ccc3c(c2)CCN3C(=O)Cc2cccc(C(F)(F)F)c2)c2c(N)ncnc21
# Outline: as §1
# [6] = compound: Cn1cc(CNCC2CCN(c3ncc(C(=O)NO)cn3)CC2)c2ccccc21 [quisinostat]
# Outline: as §1
# [7] = compound: Cn1cncc1[C@@](N)(c1ccc(Cl)cc1)c1ccc2c(c1)c(-c1cccc(Cl)c1)cc(=O)n2C [tipifarnib]
# Outline: as §1
# [8] = compound: NC(=O)Nc1cc(-c2cccc(F)c2)sc1C(=O)N[C@H]1CCCNC1
# Outline: as §1
# [9] = compound: NC(=O)c1cnc(N[C@@H]2CCCC[C@@H]2N)nc1Nc1cccc(-n2nccn2)c1
# Outline: as §1
# [10] = compound: NC1(c2ccc(-c3nc4ccn5c(=O)[nH]nc5c4cc3-c3ccccc3)cc2)CCC1
# Outline: as §1
# [11] = compound: NCC(=O)Nc1ccc(-n2nc(C(F)(F)F)cc2-c2ccc3c(ccc4ccccc43)c2)cc1
# Outline: as §1
# [12] = compound: O=C(CCCCCCC(=O)Nc1ccccc1)NO [vorinostat]
# Outline: as §1
# [13] = compound: O=C(O)c1ccc2c(c1)nc(Nc1cccc(Cl)c1)c1ccncc12 [silmitasertib]
# Outline: as §1
# [14] = compound: O=C1NC(=O)C(c2cnc3ccccn23)=C1c1cn2c3c(cc(F)cc13)CN(C(=O)N1CCCCC1)CC2
# Outline: as §1
# [15] = compound: c1cn2cc(-c3ccc4cn[nH]c4c3)nc(Nc3ccc(N4CCOCC4)cc3)c2n1 [entospletinib]
# Outline: as §1
# Sequence of UniProt Q9P0K7 (Q9P0K7 whole entry, looked up): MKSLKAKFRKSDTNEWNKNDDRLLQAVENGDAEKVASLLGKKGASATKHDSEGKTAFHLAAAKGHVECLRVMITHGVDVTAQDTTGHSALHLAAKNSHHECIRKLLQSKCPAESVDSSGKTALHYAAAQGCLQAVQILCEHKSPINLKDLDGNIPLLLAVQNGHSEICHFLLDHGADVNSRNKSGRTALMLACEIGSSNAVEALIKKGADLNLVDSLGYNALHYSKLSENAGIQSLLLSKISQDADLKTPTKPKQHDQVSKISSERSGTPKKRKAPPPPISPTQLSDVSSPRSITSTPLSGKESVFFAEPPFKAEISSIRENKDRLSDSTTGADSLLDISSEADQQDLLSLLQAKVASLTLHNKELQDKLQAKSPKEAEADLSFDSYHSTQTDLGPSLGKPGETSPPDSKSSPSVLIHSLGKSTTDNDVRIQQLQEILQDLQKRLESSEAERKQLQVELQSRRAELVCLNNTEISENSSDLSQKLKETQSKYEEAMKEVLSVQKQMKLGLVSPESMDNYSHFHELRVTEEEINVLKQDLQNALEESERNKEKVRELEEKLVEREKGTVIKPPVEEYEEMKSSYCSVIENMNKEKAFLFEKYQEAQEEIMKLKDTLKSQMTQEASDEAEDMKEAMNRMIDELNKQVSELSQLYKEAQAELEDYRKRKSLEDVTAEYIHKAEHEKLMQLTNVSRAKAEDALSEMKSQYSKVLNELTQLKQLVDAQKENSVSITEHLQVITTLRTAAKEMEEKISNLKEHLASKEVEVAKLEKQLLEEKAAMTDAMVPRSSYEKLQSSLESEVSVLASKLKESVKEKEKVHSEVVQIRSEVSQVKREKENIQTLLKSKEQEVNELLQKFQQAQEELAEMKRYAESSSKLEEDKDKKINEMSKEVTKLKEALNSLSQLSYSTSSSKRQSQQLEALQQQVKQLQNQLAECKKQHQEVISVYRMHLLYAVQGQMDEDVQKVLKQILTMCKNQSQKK
# Sequence of UniProt Q7L523 (Q7L523 whole entry, looked up): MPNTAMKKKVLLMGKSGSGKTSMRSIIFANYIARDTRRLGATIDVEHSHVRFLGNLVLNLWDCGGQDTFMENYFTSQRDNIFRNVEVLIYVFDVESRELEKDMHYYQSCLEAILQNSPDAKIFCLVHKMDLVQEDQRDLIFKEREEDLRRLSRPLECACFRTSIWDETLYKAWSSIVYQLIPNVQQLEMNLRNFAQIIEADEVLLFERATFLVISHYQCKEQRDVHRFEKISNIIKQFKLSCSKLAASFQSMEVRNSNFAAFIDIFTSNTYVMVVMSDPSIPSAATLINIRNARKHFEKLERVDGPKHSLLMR
# Sequence of UniProt Q6UVJ0 (Q6UVJ0 whole entry, looked up): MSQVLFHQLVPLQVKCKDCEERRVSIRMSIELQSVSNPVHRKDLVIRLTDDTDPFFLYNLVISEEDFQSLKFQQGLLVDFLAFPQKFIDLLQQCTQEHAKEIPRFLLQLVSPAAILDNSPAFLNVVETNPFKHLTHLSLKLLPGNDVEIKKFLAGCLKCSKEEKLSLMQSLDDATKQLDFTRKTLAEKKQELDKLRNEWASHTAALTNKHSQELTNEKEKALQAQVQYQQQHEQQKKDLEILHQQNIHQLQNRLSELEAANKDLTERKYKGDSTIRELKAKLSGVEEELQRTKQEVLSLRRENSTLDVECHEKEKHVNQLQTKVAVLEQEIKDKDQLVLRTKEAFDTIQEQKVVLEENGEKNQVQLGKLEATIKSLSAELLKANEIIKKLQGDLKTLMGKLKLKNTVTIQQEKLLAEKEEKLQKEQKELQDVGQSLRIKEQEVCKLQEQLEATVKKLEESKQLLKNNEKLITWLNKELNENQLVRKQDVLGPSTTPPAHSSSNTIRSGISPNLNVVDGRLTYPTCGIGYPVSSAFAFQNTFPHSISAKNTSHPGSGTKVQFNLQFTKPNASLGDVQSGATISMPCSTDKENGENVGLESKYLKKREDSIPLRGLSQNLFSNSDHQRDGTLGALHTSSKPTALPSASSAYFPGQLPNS
# Sequence of UniProt Q9UL25 (Q9UL25 whole entry, looked up): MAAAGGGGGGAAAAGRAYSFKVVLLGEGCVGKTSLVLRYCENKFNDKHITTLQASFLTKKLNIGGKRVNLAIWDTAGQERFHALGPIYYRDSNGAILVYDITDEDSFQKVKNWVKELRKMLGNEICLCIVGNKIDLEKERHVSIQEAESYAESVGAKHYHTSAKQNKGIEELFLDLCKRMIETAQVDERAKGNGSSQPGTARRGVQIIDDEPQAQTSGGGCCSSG
# Sequence of UniProt O75582 (O75582 whole entry, looked up): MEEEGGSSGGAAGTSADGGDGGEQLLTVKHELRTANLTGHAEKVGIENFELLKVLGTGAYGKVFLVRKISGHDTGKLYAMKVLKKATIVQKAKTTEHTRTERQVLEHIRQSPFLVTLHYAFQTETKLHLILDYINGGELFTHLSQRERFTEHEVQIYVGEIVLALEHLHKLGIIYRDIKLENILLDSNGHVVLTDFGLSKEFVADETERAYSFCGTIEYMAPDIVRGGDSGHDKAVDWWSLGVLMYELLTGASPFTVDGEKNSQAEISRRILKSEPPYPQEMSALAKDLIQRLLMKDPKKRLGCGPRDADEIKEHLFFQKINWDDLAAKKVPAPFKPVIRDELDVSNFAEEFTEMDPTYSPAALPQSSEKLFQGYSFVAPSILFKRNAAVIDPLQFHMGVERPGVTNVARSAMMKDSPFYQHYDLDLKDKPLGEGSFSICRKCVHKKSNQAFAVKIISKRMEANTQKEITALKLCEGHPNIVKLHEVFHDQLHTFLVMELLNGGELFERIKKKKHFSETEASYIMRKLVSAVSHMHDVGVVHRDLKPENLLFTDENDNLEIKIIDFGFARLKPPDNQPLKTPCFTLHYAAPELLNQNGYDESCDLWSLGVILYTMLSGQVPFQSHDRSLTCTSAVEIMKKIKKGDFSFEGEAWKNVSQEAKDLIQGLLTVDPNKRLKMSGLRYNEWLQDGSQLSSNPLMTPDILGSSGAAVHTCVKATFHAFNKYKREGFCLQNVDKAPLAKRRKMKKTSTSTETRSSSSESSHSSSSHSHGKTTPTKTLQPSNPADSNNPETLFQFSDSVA
# Sequence of UniProt O15541 (O15541 whole entry, looked up): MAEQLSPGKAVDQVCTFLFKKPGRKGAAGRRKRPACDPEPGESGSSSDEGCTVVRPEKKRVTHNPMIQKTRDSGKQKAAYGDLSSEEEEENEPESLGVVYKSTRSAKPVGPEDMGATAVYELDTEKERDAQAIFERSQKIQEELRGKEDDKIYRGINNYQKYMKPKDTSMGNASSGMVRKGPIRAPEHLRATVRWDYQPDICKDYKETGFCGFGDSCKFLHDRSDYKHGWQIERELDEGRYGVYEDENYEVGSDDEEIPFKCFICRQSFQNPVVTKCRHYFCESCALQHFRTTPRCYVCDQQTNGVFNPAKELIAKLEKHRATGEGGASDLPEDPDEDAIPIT
# Sequence of UniProt Q9BWH6 (Q9BWH6 whole entry, looked up): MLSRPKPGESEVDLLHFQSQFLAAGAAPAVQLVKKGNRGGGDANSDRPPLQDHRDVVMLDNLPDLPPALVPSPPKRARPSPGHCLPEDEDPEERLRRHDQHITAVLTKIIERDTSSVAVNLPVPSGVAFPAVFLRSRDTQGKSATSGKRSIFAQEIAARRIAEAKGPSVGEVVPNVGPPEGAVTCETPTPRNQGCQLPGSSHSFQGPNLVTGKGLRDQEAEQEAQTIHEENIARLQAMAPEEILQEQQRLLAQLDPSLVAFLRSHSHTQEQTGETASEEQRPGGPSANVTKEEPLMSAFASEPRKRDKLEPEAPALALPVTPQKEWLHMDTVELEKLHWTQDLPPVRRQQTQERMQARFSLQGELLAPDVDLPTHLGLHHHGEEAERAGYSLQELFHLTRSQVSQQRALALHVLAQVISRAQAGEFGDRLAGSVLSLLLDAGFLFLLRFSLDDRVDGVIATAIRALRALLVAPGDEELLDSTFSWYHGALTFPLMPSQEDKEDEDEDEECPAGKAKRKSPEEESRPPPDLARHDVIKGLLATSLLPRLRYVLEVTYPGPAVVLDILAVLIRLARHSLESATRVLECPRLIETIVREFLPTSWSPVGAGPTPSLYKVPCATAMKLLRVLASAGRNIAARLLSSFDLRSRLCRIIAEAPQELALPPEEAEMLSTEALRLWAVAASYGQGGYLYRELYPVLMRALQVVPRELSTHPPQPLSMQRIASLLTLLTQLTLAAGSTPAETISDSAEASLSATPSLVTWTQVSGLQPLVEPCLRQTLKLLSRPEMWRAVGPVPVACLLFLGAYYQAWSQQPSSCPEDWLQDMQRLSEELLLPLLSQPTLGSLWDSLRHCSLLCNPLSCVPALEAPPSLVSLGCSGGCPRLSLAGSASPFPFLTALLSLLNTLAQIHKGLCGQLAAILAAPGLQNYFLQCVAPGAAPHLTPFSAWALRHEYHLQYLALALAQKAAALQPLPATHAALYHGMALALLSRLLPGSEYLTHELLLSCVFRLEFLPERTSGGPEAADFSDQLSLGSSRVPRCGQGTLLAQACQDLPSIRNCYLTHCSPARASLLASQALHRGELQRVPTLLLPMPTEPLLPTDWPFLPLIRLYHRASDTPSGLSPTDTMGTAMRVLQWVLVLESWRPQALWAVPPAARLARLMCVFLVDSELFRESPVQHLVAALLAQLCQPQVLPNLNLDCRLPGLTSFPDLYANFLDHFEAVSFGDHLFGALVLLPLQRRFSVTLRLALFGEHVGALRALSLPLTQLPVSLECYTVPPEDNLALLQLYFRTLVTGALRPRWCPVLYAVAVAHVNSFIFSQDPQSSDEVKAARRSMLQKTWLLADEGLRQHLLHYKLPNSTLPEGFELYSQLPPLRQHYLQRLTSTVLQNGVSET
# Sequence of UniProt Q8TC12 (Q8TC12 whole entry, looked up): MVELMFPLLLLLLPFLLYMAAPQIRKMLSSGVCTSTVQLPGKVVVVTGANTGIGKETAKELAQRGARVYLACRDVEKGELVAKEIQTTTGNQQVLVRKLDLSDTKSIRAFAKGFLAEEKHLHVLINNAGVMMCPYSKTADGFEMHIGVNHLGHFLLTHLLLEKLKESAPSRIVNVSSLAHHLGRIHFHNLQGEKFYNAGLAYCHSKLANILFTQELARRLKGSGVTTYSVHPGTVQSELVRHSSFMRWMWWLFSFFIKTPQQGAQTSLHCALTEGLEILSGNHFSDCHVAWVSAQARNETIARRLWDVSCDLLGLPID
Target,log2 fold change [1],log2 fold change [2],log2 fold change [3],log2 fold change [4],log2 fold change [5],log2 fold change [6],log2 fold change [7],log2 fold change [8],log2 fold change [9],log2 fold change [10],log2 fold change [11],log2 fold change [12],log2 fold change [13],log2 fold change [14],log2 fold change [15]
RDX (UniProt P35241),-0.003,-0.006,0.037,0.048,-0.008,0.047,0.013,-0.007,0.002,0.006,0.002,0.129,-0.017,-0.008,0.023
RNF149 (UniProt Q8NC42),0.083,0.129,-0.019,0.099,0.003,-0.019,0.087,0.038,0.156,-0.019,0.036,0.098,0.013,0.015,
RFC2 (UniProt P35250),0.005,-0.018,-0.027,-0.012,0.062,-0.04,-0.014,0.036,0.014,-0.05,-0.027,-0.506 (active),0.043,-0.017,0.004
RPS6KA5 (UniProt O75582),-0.037,0.004,-0.006,-0.079,0.065,0.062,0.042,0.073,-0.086,-0.127,-0.025,-0.189,0.034,-0.303,-0.007
QTRT2 isoform 4 (UniProt Q9H974),-0.001,-0.024,0.005,-0.024,-0.051,-0.059,0.022,0.022,0.004,0.021,0.004,0.079,-0.011,-0.007,0.022
RRAGA (UniProt Q7L523),-0.144,0.032,-0.025,-0.065,0.024,-0.045,0.109,0.082,0.033,-0.04,-0.007,0.099,0.039,-0.015,0.05
SCO1 (UniProt O75880),0.046,0.029,0.001,-0.095,0,-0.13,-0.108,-0.033,0.029,0.001,0.022,0.149,-0.067,-0.052,0
RNF113A (UniProt O15541),0.003,-0.004,-0.015,0.007,0.04,0.063,-0.019,-0.068,-0.005,-0.002,0.009,-0.02,-0.03,-0.004,0.02
RABEPK (UniProt Q7Z6M1),-0.003,0.005,0.005,-0.01,0.012,0.004,0.007,-0.018,0.013,0.002,0.008,-0.441 (active),0.032,0.014,0.009
RPS29 (UniProt P62273),0.117,0.072,0.22,0.061,0.112,0.361,0.094,-0.116,-0.024,-0.068,-0.105,0.145,-0.03,0.205,-0.085
RNF168 (UniProt Q8IYW5),0.144,0.085,0.064,-0.186,0.006,-0.019,0.016,-0.009,-0.02,0.018,0.056,-0.313,0.025,-0.046,0.042
RIOK1 (UniProt Q9BRS2),-0.018,0.06,-0.018,0.072,0.008,-0.007,0.003,-0.012,-0.033,-0.072,0.016,-0.035,0.358 (active),-0.02,0.029
SASS6 (UniProt Q6UVJ0),-0.032,0.01,-0.083,0.017,0.008,-0.045,-0.03,0.03,0.044,0.003,0.015,-0.381 (active),0.012,0.021,0.003
RHOA (UniProt P61586),-0.08,0.104,0.017,-0.008,-0.013,0.167,-0.021,-0.004,0.008,-0.062,0.03,0.064,-0.009,0,0.022
RIPK1 (UniProt Q13546),-0.053,-0.014,0.087,0.248 (active),0.723 (active),-0.074,-0.064,0.015,0.01,-0.047,-0.021,-0.292 (active),-0.037,-0.013,0.011
RPS4X (UniProt P62701),0.01,-0.023,0.025,-0.002,-0.003,0.016,0.01,-0.001,-0.034,0.008,0.008,0.106,0.028,0.015,0.016
RRM1 (UniProt P23921),-0.003,0.008,-0.026,0.001,0.016,-0.018,0.007,0.016,-0.002,-0.038,0.011,-0.227 (active),0.027,-0.003,-0.013
RAI14 isoform 2 (UniProt Q9P0K7),-0.004,-0.006,-0.003,-0.05,0.013,-0.023,-0.036,-0.02,0.012,-0.013,0.005,-0.254 (active),0.022,0.015,-0.003
RAB21 (UniProt Q9UL25),0.069,-0.036,0.043,-0.017,-0.022,-0.023,-0.051,0.019,-0.017,-0.007,0.017,-0.235,-0.021,0.029,0.02
RDH11 (UniProt Q8TC12),0.034,-0.05,-0.075,-0.045,-0.021,0.038,-0.038,0.103,0.034,-0.011,0.008,0.038,0.022,-0.047,0.014
RPAP1 (UniProt Q9BWH6),-0.002,0.014,-0.027,-0.01,0.032,-0.02,-0.01,0.013,0.029,0.004,0.006,-0.232 (active),0,0.015,-0.025
